Calls of active or inactive are those of the source.
Legend:
[1] = anti-His antibody binders, primary screen, artefact control for SMM control protein annotation, biochemical, small-molecule microarray, 635 nm fluorescence (AID 1128); details: anti-His Alexa647 antibody binding, higher = more signal;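 further: score merges feature fluorescence with signal-to-noise for each printed compound spot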
[2] = tested on: Human papillomavirus type 1a E7 protein (residues 1-88); experiment: HPV1a E7 small-molecule binders, primary screen, biochemical, small-molecule microarray, residues 1-88, 635 nm (AID 1129); details: small-molecule microarray binding, fluorescence 635 nm; higher = more signal
[3] = biological target: Focal adhesion kinase 1 (Homo sapiens) (UniProt Q05397); experiment: small-molecule microarray binders of FAK, primary screen, biochemical, 635/667 nm fluorescence, BSA, DTT (AID 1130); details: PTK2 binding, 635 nm fluorescence, higher = more signal;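 further: composite of spot emission at 667 nm and signal to noise over triplicate slides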
[4] = tested on: Fibrinogen (Alexa647-labelled); experiment: fibrinogen binders on compound microarrays, profiling panel, artefact control for SMM control-protein annotation, biochemical, small-molecule microarray, 635/667 nm fluorescence (AID 1131); details: fibrinogen-A647 binding fluorescence, higher = more signal;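 further: z-score merges 667 nm fluorescence with per-spot signal-to-noise over triplicate slides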
[5] = biological target: Follistatin (Homo sapiens) (UniProt P19883); experiment: follistatin binders on small-molecule microarrays, primary screen, biochemical, small-molecule microarray, 635/667 nm fluorescence (AID 1132); details: FST binding, 635 nm fluorescence, higher = more signal
[6] = biological target: Fibroblast growth factor 2 (Homo sapiens) (UniProt P09038); experiment: FGF2 binders on small-molecule microarrays, primary screen, biochemical, small-molecule microarray, 635/667 nm fluorescence (AID 1133); details: small-molecule microarray binding, FGF2, fluorescence 635/667; higher = more signal
[7] = mitochondrial membrane potential change in A549 cells, profiling panel, cell-based, JC-1 fluorescence, basal, 24 h, 100 nL (AID 1138); details: higher = more signal;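 further: A549 lung adenocarcinoma cells under basal conditions with no added stimulus; test concentration not given here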
Lefty1 = Lefty1 binders on small-molecule microarrays, primary screen, biochemical, small-molecule microarray, 635/667 nm fluorescence (AID 1139); details: small-molecule microarray binding, fluorescence 635/667; higher = more signal
[8] = tested on: wheat germ agglutinin (Triticum aestivum), Alexa647-labelled; experiment: wheat germ agglutinin binders on compound microarrays, profiling panel, artefact control for SMM control-protein annotation, biochemical, small-molecule microarray, 635/667 nm fluorescence (AID 1140); details: WGA-A647 binding, 635 nm fluorescence, higher = more signal;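 further: score merges 667 nm feature emission with signal to noise over triplicate slides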
[9] = biological target: Luciferin 4-monooxygenase (Photinus pyralis) (UniProt P08659); experiment: firefly luciferase enzyme inhibitors, primary screen, biochemical, luminescence, purified enzyme, 2006 set (AID 1141); details: SteadyGlo luminescence, 30 min, higher = more signal, called active from +8 up or from −8 down;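 further: cell-free assay with purified firefly luciferase at 100 ng per well in PBS; test concentration not given here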
Chain of Luciferin 4-monooxygenase (Photinus pyralis) (P08659 whole entry, looked up): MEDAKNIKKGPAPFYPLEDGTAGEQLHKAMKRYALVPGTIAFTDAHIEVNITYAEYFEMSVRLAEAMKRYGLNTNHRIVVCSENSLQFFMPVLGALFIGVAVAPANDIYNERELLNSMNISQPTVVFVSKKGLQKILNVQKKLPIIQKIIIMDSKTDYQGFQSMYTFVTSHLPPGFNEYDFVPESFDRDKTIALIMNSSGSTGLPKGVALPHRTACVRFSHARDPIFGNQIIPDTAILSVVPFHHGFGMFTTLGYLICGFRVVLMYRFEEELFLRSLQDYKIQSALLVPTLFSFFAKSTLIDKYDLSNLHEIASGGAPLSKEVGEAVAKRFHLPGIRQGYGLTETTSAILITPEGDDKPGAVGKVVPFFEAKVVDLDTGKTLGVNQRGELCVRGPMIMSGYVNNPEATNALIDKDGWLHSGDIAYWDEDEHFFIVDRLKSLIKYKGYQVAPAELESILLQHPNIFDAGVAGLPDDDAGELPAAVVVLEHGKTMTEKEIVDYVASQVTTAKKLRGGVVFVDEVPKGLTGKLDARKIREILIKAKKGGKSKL

Chain of Follistatin (Homo sapiens) (P19883 whole entry, looked up): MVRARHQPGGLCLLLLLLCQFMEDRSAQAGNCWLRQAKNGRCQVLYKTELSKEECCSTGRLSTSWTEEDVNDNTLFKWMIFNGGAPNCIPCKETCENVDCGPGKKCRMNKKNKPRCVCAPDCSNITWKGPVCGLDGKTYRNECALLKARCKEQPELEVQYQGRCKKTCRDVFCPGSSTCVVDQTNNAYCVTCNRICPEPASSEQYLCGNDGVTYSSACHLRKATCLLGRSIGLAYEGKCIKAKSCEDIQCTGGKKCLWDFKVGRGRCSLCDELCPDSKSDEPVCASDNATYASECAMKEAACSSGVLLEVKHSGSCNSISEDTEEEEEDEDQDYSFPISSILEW
Chain of Focal adhesion kinase 1 (Homo sapiens) (Q05397 whole entry, looked up): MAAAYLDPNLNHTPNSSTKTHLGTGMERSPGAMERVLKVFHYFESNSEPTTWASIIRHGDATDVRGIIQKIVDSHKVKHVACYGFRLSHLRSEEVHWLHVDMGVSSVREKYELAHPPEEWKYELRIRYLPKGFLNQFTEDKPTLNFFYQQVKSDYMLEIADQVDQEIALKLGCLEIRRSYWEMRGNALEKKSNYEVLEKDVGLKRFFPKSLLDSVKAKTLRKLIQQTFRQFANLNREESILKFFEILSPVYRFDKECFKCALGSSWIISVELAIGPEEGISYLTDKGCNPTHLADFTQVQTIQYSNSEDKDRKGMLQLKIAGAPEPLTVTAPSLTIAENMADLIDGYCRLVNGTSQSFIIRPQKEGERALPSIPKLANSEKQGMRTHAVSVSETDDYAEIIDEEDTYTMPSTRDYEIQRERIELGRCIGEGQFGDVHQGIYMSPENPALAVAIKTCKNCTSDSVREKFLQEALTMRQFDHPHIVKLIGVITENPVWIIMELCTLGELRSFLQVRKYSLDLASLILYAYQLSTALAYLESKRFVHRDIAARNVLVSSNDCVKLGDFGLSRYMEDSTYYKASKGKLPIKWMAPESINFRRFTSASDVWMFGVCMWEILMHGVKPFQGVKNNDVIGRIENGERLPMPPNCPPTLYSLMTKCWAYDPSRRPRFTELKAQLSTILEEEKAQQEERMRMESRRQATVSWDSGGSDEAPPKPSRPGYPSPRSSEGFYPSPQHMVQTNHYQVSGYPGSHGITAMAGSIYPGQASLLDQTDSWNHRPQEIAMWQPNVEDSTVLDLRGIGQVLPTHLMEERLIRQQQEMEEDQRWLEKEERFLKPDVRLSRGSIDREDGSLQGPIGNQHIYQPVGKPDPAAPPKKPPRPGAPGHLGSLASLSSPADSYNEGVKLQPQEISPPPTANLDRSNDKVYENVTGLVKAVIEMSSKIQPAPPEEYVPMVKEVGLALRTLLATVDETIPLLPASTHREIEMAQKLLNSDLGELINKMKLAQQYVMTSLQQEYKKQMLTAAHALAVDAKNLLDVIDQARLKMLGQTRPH
Chain of Fibroblast growth factor 2 (Homo sapiens) (P09038 whole entry, looked up): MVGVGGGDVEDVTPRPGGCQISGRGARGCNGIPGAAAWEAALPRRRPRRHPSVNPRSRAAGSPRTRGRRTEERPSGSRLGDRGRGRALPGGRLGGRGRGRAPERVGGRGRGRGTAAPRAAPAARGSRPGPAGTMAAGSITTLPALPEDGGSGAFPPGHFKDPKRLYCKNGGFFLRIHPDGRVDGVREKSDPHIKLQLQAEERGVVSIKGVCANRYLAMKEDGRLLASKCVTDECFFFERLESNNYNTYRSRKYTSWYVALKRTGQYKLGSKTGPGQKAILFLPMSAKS

O=C1NC(=O)C2C1C=CC(C(O)Cc1ccccc1)N2Nc1ccc(Cl)cc1Cl (stereo not given)
composite z-score [1]: 0.432
composite z-score [2]: -0.364
composite z-score [3]: 0.247
composite z-score [4]: 0.773
composite z-score [5]: 0.178
composite z-score [6]: -0.644
z-score [7]: 2.92
composite z-score (Lefty1): -0.695
composite z-score [8]: 0.834
z-score [9]: 0.981 (inactive)

COCCCN1C(=O)[C@@]2(Cc3ccccc31)c1ccccc1C(=O)N(Cc1ccccc1C(F)(F)F)[C@H]2c1ccc(CO)cc1
composite z-score [1]: -0.169
composite z-score [2]: 0.439
composite z-score [3]: 0.521
composite z-score [4]: -0.371
composite z-score [5]: 1.26
composite z-score [6]: 1.14
z-score [7]: 0.317
composite z-score (Lefty1): 0.469
composite z-score [8]: 0.101
z-score [9]: -0.259 (inactive)

CCCC[C@H]1OB(O)C[C@H]2C1=C(COc1ccccc1)C[C@H]1C(=O)N(C)C(=O)[C@H]12
composite z-score [1]: -0.0391
composite z-score [2]: 0.0417
composite z-score [3]: -0.281
composite z-score [4]: -0.0052
composite z-score [5]: 1.24
composite z-score [6]: 0.473
z-score [7]: 0.284
composite z-score (Lefty1): 0.576
composite z-score [8]: 0.0686
z-score [9]: -0.718 (inactive)

Cc1ccc(S[C@]2(C(=O)NCC(F)(F)F)CC(=O)N(C(C)C)[C@@H]2c2ccc(CO)cc2I)cc1
composite z-score [1]: -1.45
composite z-score [2]: -0.68
composite z-score [3]: -0.188
composite z-score [4]: -1.11
composite z-score [5]: -0.366
composite z-score [6]: 0.0888
z-score [7]: 0.758
composite z-score (Lefty1): -1.13
composite z-score [8]: -0.86
z-score [9]: -1.01 (inactive)

CCOc1cc(C(O)C2C=CC3C(=O)N(c4ccccc4)C(=O)C3N2Nc2ccccc2)ccc1O (stereo not given)
composite z-score [1]: 1.3
composite z-score [2]: 1.19
composite z-score [3]: 1.54
composite z-score [4]: 0.896
composite z-score [5]: 0.608
composite z-score [6]: -0.106
z-score [7]: -0.0767
composite z-score (Lefty1): -0.231
composite z-score [8]: 0.471
z-score [9]: -1.15 (inactive)

COc1ccc(CCNC(=O)[C@@H]2c3ccccc3C(=O)N(C3Cc4ccccc4C3)[C@H]2c2ccc(CO)cc2)cc1
composite z-score [1]: 1.12
composite z-score [2]: 0.655
composite z-score [3]: 1.02
composite z-score [4]: 0.92
composite z-score [5]: 0.25
composite z-score [6]: 0.0201
z-score [7]: 0.997
composite z-score (Lefty1): -0.0376
composite z-score [8]: 0.645
z-score [9]: 0.672 (inactive)

COc1ccc(C(O)C2C=CC3C(=O)NC(=O)C3N2Nc2ccccn2)cc1 (stereo not given)
composite z-score [1]: 0.246
composite z-score [2]: 0.178
composite z-score [3]: -0.235
composite z-score [4]: 0.055
composite z-score [5]: 0.198
composite z-score [6]: 0.338
z-score [7]: -0.0269
composite z-score (Lefty1): 0.513
composite z-score [8]: 0.899
z-score [9]: -1.99 (inactive)

COc1ccc(C(=O)Nc2ccc(CN3C(=O)[C@@]4(O[C@@H](CC(=O)N5CCC[C@H]5CO)[C@H]([Si](C)(C)c5ccc(OC)cc5)[C@H]4C)c4ccccc43)cc2)cc1
composite z-score [1]: -0.271
composite z-score [2]: 1.2
composite z-score [3]: 1.02
composite z-score [4]: 0.655
composite z-score [5]: 1.33
composite z-score [6]: 1.68
z-score [7]: 3.25
composite z-score (Lefty1): 1.21
composite z-score [8]: 0.763
z-score [9]: -2.38 (inactive)

COc1ccc(C(O)C2C=CC3C(=O)NC(=O)C3N2Nc2ccccn2)c2ccccc12 (stereo not given)
composite z-score [1]: 0.516
composite z-score [2]: -0.609
composite z-score [3]: -0.106
composite z-score [4]: 0.0992
composite z-score [5]: 0.488
composite z-score [6]: 0.524
z-score [7]: -1.15
composite z-score (Lefty1): -0.0665
composite z-score [8]: 0.788
z-score [9]: -1.46 (inactive)

[N-]=[N+]=NCc1ccccc1C[C@]1(C(=O)N2CCOCC2)N=C(c2ccc(OCCCO)cc2)O[C@H]1c1ccccc1N=[N+]=[N-]
composite z-score [1]: 0.595
composite z-score [2]: 1.23
composite z-score [3]: 0.0652
composite z-score [4]: 0.987
composite z-score [5]: 1.33
composite z-score [6]: 0.823
z-score [7]: 0.274
composite z-score (Lefty1): 1.31
composite z-score [8]: 1.03
z-score [9]: -7.46 (inactive)

COC(=O)[C@@]1(Cc2ccccc2)[C@H]2c3cc(C(=O)N4CCCC4)n(Cc4cccc5ccccc45)c3C[C@H]2CN1C(=O)c1ccccc1
composite z-score [1]: 2.46
composite z-score [2]: 1.17
composite z-score [3]: 0.971
composite z-score [4]: 0.51
composite z-score [5]: 0.184
composite z-score [6]: -0.0086
z-score [7]: 1.11
composite z-score (Lefty1): -0.922
composite z-score [8]: 1.29
z-score [9]: 1.4 (inactive)

Cc1ccc(C(C)CC(O)C2C=CC3C(=O)N(C)C(=O)C3N2NC(=O)OC(C)(C)C)o1 (stereo not given)
composite z-score [1]: 1.65
composite z-score [2]: 1.01
composite z-score [3]: 0.759
composite z-score [4]: 0.314
composite z-score [5]: 0.997
composite z-score [6]: 0.48
z-score [7]: -0.475
composite z-score (Lefty1): 0.444
composite z-score [8]: 0.563
z-score [9]: -1.3 (inactive)

C=CCN1C(=O)[C@@]2(O[C@@H](CCO)[C@H]([Si](C)(C)c3ccc(OC)cc3)[C@H]2C)c2cc(NC(=O)c3ccc(OC)cc3)ccc21
composite z-score [1]: 0.919
composite z-score [2]: 0.563
composite z-score [3]: -0.0376
composite z-score [4]: 0.259
composite z-score [5]: 1.38
composite z-score [6]: 1.2
z-score [7]: 2.81
composite z-score (Lefty1): 0.763
composite z-score [8]: 0.458
z-score [9]: -1.26 (inactive)

COCCCNC(=O)[C@@]1(Cc2ccccc2N=[N+]=[N-])N=C(c2ccc(OCCCO)cc2)O[C@H]1c1ccccc1N=[N+]=[N-]
composite z-score [1]: 1.73
composite z-score [2]: 1.22
composite z-score [3]: 0.912
composite z-score [4]: 0.849
composite z-score [5]: 1.25
composite z-score [6]: 0.836
z-score [7]: 0.332
composite z-score (Lefty1): -0.0542
composite z-score [8]: 1.02
z-score [9]: -3.37 (inactive)

C=CCOC(=O)[C@H]1[C@@H]2C(=O)O[C@@H](c3ccccc3)[C@@H](c3ccccc3)N2[C@@H](c2ccc(OCCOC(=O)[C@@H]3C[C@@H]4C(=O)N[C@@H](CCCC[N+](C)(C)C)C(=O)N4[C@@H]3c3ccc(O)cc3)cc2)[C@]12C(=O)Nc1ccccc12
composite z-score [1]: 1.46
composite z-score [2]: 1.2
composite z-score [3]: 0.877
composite z-score [4]: 0.583
composite z-score [5]: 1.26
composite z-score [6]: 1.51
z-score [7]: -0.849
composite z-score (Lefty1): 1.18
composite z-score [8]: 0.494
z-score [9]: -2.95 (inactive)

CC(C)C[C@H]1NC(=O)[C@@]23C(=O)N[C@@H](Cc4ccccc4)C2[C@H](C)[C@@]2(C)O[C@H]2C3/C=C/C/C=C\CNC(=O)[C@H](Cc2ccccc2)NC1=O (stereo not given in full)
composite z-score [1]: 0.218
composite z-score [2]: 0.45
composite z-score [3]: -0.291
composite z-score [4]: 0.183
composite z-score [5]: 1.01
composite z-score [6]: 0.717
z-score [7]: 0.156
composite z-score (Lefty1): 1.24
composite z-score [8]: -0.204
z-score [9]: -3.01 (inactive)

COC(=O)C=C(CC(O)c1cccc(Cl)c1)OC (stereo not given)
composite z-score [1]: 1.14
composite z-score [2]: 1.15
composite z-score [3]: 0.0918
composite z-score [4]: 0.6
composite z-score [5]: -0.431
composite z-score [6]: -0.0579
z-score [7]: -0.252
composite z-score (Lefty1): -0.492
composite z-score [8]: 1.04
z-score [9]: 0.699 (inactive)

O=C1c2ccccc2[C@](Cc2ccccc2I)(C(=O)NC2CC2)[C@H](c2ccc(CO)cc2)N1C1CCCCC1
composite z-score [1]: 2.63
composite z-score [2]: 1.24
composite z-score [3]: 0.548
composite z-score [4]: 0.806
composite z-score [5]: 1.27
composite z-score [6]: 1.09
z-score [7]: 2.01
composite z-score (Lefty1): 0.593
composite z-score [8]: 0.993
z-score [9]: -0.912 (inactive)

Cc1ccc(S[C@]2(C(=O)NCCN3CCOCC3)CC(=O)N(Cc3ccccc3Cl)[C@@H]2c2ccc(CO)cc2)cc1
composite z-score [1]: 1.69
composite z-score [2]: -0.516
composite z-score [3]: 0.155
composite z-score [4]: -1.85
composite z-score [5]: 0.157
composite z-score [6]: -0.536
z-score [7]: -0.63
composite z-score (Lefty1): -0.188
composite z-score [8]: 0.193
z-score [9]: 1.58 (inactive)

C[N+](C)(C)CCCC[C@@H]1NC(=O)[C@@H]2C[C@H](C(=O)NCCCCCN)[C@H](c3cccc(OCCO)c3)N2C1=O
composite z-score [1]: 0.758
composite z-score [2]: 0.935
composite z-score [3]: 0.103
composite z-score [4]: 0.978
composite z-score [5]: 0.597
composite z-score [6]: 0.175
z-score [7]: 0.809
composite z-score (Lefty1): 0.161
composite z-score [8]: 1.07
z-score [9]: -1.25 (inactive)

COc1ccc(CCNC(=O)[C@@]2(Sc3ccc(C)cc3)CC(=O)N(C3CCCCC3)[C@@H]2c2ccc(CO)cc2I)cc1
composite z-score [1]: 0.949
composite z-score [2]: 1.21
composite z-score [3]: 0.28
composite z-score [4]: 0.151
composite z-score [5]: 0.884
composite z-score [6]: 0.535
z-score [7]: -0.0279
composite z-score (Lefty1): 0.569
composite z-score [8]: 0.396
z-score [9]: 0.645 (inactive)
